# This is a sample that favours compounds with a hit; in the whole collection about 3.6% have one here.
# NFkB transloc pot: enhances IL-1B driven NFkB nuclear translocation. HUVEC IL-1B NFkB p65 nuclear translocation imaging. activation, % at 2 µM. hit rate 0.3% among 94,000;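 active = activation above 40%, about the mean plus 3 SD, also judged a hit on visual image review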;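 note: percent activation is computed from the nuclear over cytoplasmic p65 intensity ratio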
# NFkB transloc inh: blocks IL-1B driven NFkB nuclear translocation in HUVEC cells. hit rate 0.43% among 94,000. inhibition, % at 2 µM. AID 796. HUVEC IL-1B NFkB p65 nuclear translocation imaging;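 active = inhibition above about 30% together with a positive call from visual inspection of the well image, limit read from the data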;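 note: nuclear over cytoplasmic p65 intensity ratio measured by imaging; 0% = IL-1B stimulated DMSO wells and 100% = unstimulated DMSO wells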
# IL1B cytotox: toxic to HUVEC cells under IL-1B stimulation | HUVEC cell count loss, Hoechst imaging, IL-1B stimulated | cell count reduction, % at 2 µM | hit rate 0.41% among 94,000;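 active = cell count reduction more than 3 SD above the screen-wide mean, cut at about 70% in these data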;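 note: normalized per plate to untreated control cells as the no-loss baseline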
# ERa SRC1 inh: blocks coactivator binding to human estrogen receptor alpha; P03372; TR-FRET ER-alpha LBD / SRC-1 peptide, estradiol-bound; inhibition, % at 25.6 µM; hit rate 1.7% among 86,000; AID 629; in the data active = inhibition above about 50%;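 note: 0% = receptor plus peptide control and 100% = peptide only without receptor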
# ERa SRC1 pot: enhances coactivator binding to human estrogen receptor alpha | hit rate 1.3% among 86,000 | AID 639 | coactivator binding (% of control), % at 25.6 µM | P03372 | TR-FRET ERalpha-LBD/SRC-Cy5 coactivator binding, 2 h; 100 = basal binding, no effect; in the data active = activity above about 200%;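 note: binding measured in presence of low estradiol as agonist stimulus; 0% = peptide alone without receptor and 100% = receptor with peptide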
# ERb SRC1 inh: blocks coactivator binding to human estrogen receptor beta; TR-FRET ER-beta LBD / SRC1-Cy5 peptide binding; receptor agonist-loaded with 1 µM estradiol; inhibition, % at 25.6 µM; hit rate 1.3% among 86,000;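 active = compounds whose percent inhibition of the receptor-coactivator binding signal exceeds about 50% in the single-dose screen, limit read from the data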;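 note: 0% = receptor plus peptide wells without compound and 100% = peptide-only wells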
# Target sequence (Q92731 whole entry, looked up, the tested form may be a part): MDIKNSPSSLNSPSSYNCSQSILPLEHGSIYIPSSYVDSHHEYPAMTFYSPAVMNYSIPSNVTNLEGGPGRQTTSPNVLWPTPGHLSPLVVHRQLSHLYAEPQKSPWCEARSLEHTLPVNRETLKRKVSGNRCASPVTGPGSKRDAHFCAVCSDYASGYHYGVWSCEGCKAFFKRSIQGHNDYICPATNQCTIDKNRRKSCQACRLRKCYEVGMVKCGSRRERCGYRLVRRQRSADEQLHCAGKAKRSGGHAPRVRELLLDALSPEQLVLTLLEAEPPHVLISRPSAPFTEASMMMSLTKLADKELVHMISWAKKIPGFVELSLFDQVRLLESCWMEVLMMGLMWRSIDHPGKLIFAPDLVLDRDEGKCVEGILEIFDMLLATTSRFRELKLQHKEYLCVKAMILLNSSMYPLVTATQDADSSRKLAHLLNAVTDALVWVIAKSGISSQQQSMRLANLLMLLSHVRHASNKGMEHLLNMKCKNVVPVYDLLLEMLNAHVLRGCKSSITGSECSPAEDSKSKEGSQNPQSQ
# Active calls of the source: *; ? = inconclusive; · = no result shown; [ ] = dose if it differs, or a comment.
SMILES,NFkB transloc pot,NFkB transloc inh,IL1B cytotox,ERa SRC1 inh,ERa SRC1 pot,ERb SRC1 inh
COc1cccc(C(=O)Nc2ccc3nc(N4CCN(c5ncccn5)CC4)cc(C)c3c2)c1OC,8.5,-8.5,27.4,·,·,·
CCOc1ccc(C(=O)OCC(=O)NCc2ccco2)cc1OCC,-33.2,?,0.7,70.0*[fluorescence artefact?],80.6,52.0*
O=C(NC(Cc1ccccc1)c1ccc2c(c1)OCCCO2)c1ccccc1 (stereo unspecified),6.6,-6.6,1.4,·,·,·
COc1ccccc1N(O)C1CC(=O)N(c2ccc(Br)cc2)C1=O (stereo unspecified),·,·,·,1.5,87.7,13.2
COc1ccccc1Nc1ncccc1C(=O)NCc1ccccc1,8.8,-8.8,-1.4,2.5,110.7,0.3
COc1ccc(-c2[nH]ncc2/C=C(/C#N)C(=O)NC2CCCCCC2)cc1,4.4,-4.4,-3.5,·,·,·
COC(=O)CSCc1nc2ccccc2[nH]c1=O,·,·,·,-1.8,95.0,-2.4
Cc1occc1-c1nnc(SCC(=O)N2CCOCC2)n1CCc1ccccc1,1.4,-1.4,-15.6,-10.2,105.7,3.8
Cc1noc(C)c1COC(=O)c1ccc(-c2nc3ccccc3s2)s1,11.1,-11.1,-44.1,61.0*[fluorescence artefact?],151.8,42.3
CCN(CC)S(=O)(=O)c1cccc(-c2nnc(SCCCC(=O)c3ccc(F)cc3)o2)c1,24.2,-24.2,-2.1,0.9,578.0*[fluorescence artefact?],27.4
O=C(COC(=O)C1CC(=O)N(Cc2ccco2)C1)c1ccc(OC(=O)c2ccco2)cc1 (stereo unspecified),13.3,-13.3,-74.6,39.7,138.1,35.9
Cc1cc(NC(=O)CSc2nc(C(C)C)nc3sc4c(c23)CCCC4)no1,7.1,-7.1,6.1,0.5,205.9*[fluorescence artefact?],18.0
CCOc1cc(N2CCOCC2)c(OCC)cc1NC1=NCCCCC1,0.3,-0.3,2.3,44.2,69.3,69.8*[fluorescence artefact?]
CCOC(=O)c1c(C)[nH]c(C)c1C(=O)COc1ccc(NC(=O)c2ccco2)cc1,-8.6,8.6,26.6,44.8,47.4,54.1*[fluorescence artefact?]
Cc1ccc(C(=O)Nc2nc3ccccc3c(=O)s2)cc1,12.0,-12.0,-15.7,36.1,191.7,60.3*
CCOC(=O)C1=C(O)/C(=C\c2ccc(CNC(=O)C(=O)Nc3ccc(C)c(C)c3)o2)N=C1C,28.1,-28.1,-29.4,72.1*,115.0,54.8*
O=C(Nc1ccc2nn(-c3ccccc3)nc2c1)c1ccc2c(c1)OCO2,-6.2,6.2,-4.2,51.2*,181.4,35.9
CCN1C2=C(C(=O)CCC2)C(c2ccc(O)c(Br)c2)C2=C1CCCC2=O,6.8,-6.8,-16.9,56.4*[fluorescence artefact?],59.1,60.3*
O=C1C(O)CC2c3ccccc3CC3(CCCC3)N12 (stereo unspecified),0.5,-0.5,13.2,-7.7,235.2*,-6.6
O=C(c1ccco1)N1CCN(c2ccc(Cl)c(Cl)c2)CC1,-2.4,2.4,-18.4,·,·,·
CCCC(=O)Nc1c(C)nn(C(=O)CCC)c1C,6.8,-6.8,-11.0,5.2,277.8*[fluorescence artefact?],3.0
c1ccc(-c2nccc(-c3ccc(-n4cnc5ccccc54)cc3)n2)cc1,14.9,-14.9,-6.5,91.8*[fluorescence artefact?],147.8,62.8*[fluorescence artefact?]
Cc1cccc(NC(=O)CNc2cc(C)ccc2C)c1,9.0,-9.0,-2.1,-3.5,111.8,-3.3
N#Cc1c(N2CCCCC2)nc(N)c2c(N)nc3c(c12)CC(c1ccccc1)O3 (stereo unspecified),-6.7,6.7,-0.6,22.6,216.9*[fluorescence artefact?],29.1
Cc1sc2nc(SCC(=O)NCc3ccco3)n(-c3ccccc3)c(=O)c2c1C,8.1,-8.1,-22.7,14.6,229.1*[fluorescence artefact?],6.0
SMILES,NFkB transloc pot,NFkB transloc inh,IL1B cytotox,ERa SRC1 inh,ERa SRC1 pot,ERb SRC1 inh
CN1C(=O)CC(C(=O)O)SC1=Nc1cc(Cl)c(O)c(Cl)c1 (stereo unspecified),11.2,-11.2,1.5,43.3,43.4,53.8*
O=C(O)CC(CNS(=O)(=O)c1ccccc1)c1ccccc1 (stereo unspecified),·,·,·,-3.6,95.9,-5.0
CCOC(=O)c1cc(CC)sc1NC(=O)c1ccc2c(c1)OCCO2,?,-41.1,34.9,26.5,466.1*[fluorescence artefact?],30.1
CC1CC(C)CN(C2CCN(Cc3cccnc3)CC2)C1 (stereo unspecified),-15.6,15.6,-16.7,-3.3,106.6,-21.1
O=C(CN1CCN(Cc2cccc(Cl)c2)C1=O)NCc1ccccn1,2.1,-2.1,8.1,-4.6,103.6,5.2
CCOc1ccc2c3c(c(=O)oc2c1OCC)CCCC3,2.7,-2.7,-6.9,83.8*[fluorescence artefact?],112.2,3.7
COc1cccc(/C=N/n2c(SC)nnc2-c2ccccc2)c1O,34.5,-34.5,-45.8,16.0,89.5,68.0*[fluorescence artefact?]
O=C(CSc1nc2cc(Cl)ccc2s1)NC(=O)NCc1ccco1,·,·,·,56.7*,76.9,42.7
O=C(CN1C2CCC1CC(NC(=O)Nc1ccccc1)C2)NCc1ccco1 (stereo unspecified),8.2,-8.2,-4.6,18.6,102.0,8.4
Cc1ccc(C(=O)c2cc([N+](=O)[O-])ccc2N2CCOCC2)c(C)c1,-95.9,95.9*,87.8*,·,·,·
CCCC(=Nc1ccc(N)cc1)C1=C(O)C(C(=O)OC)C(C)(C)CC1=O (stereo unspecified),-2.0,2.0,-7.3,-2.5,97.3,65.5*[fluorescence artefact?]
COCCCn1c(Cc2csc(Nc3ccc(F)cc3)n2)nnc1SCC(N)=O,-4.3,4.3,2.9,·,·,·
O=c1c2c3nc4ccccc4nc3n(-c3cccc(F)c3)c2ncn1Cc1ccc2c(c1)OCO2,·,·,·,81.6*[fluorescence artefact?],76.3,61.4*[fluorescence artefact?]
CC(C)(C)C(=O)Cn1ncc(NC2CC2)c(Br)c1=O,-5.6,5.6,-20.7,·,·,·
COc1cccc2sc(N3CCN(c4nc5ccccc5s4)CC3)nc12,5.5,-5.5,-31.9,49.3,236.3*,29.9
Cc1sc2ncnc(NCc3cccs3)c2c1C,-2.5,2.5,-3.5,-18.0,103.3,-9.9
Cc1ccc(C(=O)Oc2ccc(C(=O)COC(=O)C3CC(=O)N(Cc4ccco4)C3)cc2)cc1 (stereo unspecified),7.3,-7.3,-2.2,23.5,274.1*[fluorescence artefact?],6.8
Cc1ccccc1-c1cc2c(nn1)-c1ccccc1C2=O,11.9,-11.9,-23.4,-3.1,80.5,0.1
COc1ccccc1N1CCN(C(=O)COc2ccc(C)cc2Br)CC1,-13.6,13.6,-1.8,-1.4,114.9,-0.7
COc1ccc(C(=O)Nc2ccccc2-c2nnn(CC(=O)NCc3ccco3)n2)cc1,9.3,-9.3,-14.6,11.0,209.9*,1.3
Cc1sc2ncnc(SCC(=O)NC(=O)NCc3ccco3)c2c1C,1.8,-1.8,-10.0,72.8*,85.4,80.8*[fluorescence artefact?]
CCOc1ccc(N2C(=O)CC(n3nc(C)cc3C)C2=O)cc1 (stereo unspecified),-6.2,6.2,1.3,-8.3,113.9,1.1
Cc1cccc(C(OC(=O)c2ccco2)C(=O)NCc2ccccc2)n1 (stereo unspecified),26.6,-26.6,-57.0,68.0*[fluorescence artefact?],52.8,73.9*[fluorescence artefact?]
Cn1c(=O)oc2cc(S(=O)(=O)N3CCCC(C(=O)Nc4nccs4)C3)ccc21 (stereo unspecified),40.6*,-40.6,11.5,·,·,·
Cc1ccc(S(=O)(=O)c2nc(S(C)(=O)=O)sc2NCC2CCCO2)cc1 (stereo unspecified),34.8,-34.8,13.1,-24.3,610.5*,6.6

# Screening results: PubChem, several laboratories
